In PubChem BioAssay (NCATS):
Values joined by “and” are separate entries in the source; they are usually repeats but may differ in a detail not shown here. Equal values may be shown once. Records with an inconclusive call do not appear. A number with no mark means an inactive call. Active and inactive are the calls of the source. The call rests on the fitted dose curve; in most records, active means well fitted curve in the direction sought with a large enough effect; inconclusive means small, poorly fitted or top-dose-only effect, or another doubt; inactive means no such curve, though single readings can be large; an effect the other way counts as inactive or inconclusive.

What was measured:
[1] = biological target: Cellular tumor antigen p53 (Homo sapiens) (UniProt P04637); assay: Primary qHTS for small molecule compounds that upregulate eGFP-tagged delta133p53alpha (in N-terminal) cells. (AID 2060322); conditions: NCI-H358 eGFP-delta133p53alpha fluorescence, 24 h; activation: hits give high values; further: nearly all actives have a fitted effect of over 75% in size;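 on activation: cells pre-induced with doxycycline then dosed without doxycycline; series mostly up to about 56 µM; 0% = DMSO vehicle and 100% = reference activator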
Method in brief: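 NCI-H358 cells pre-induced 24 h with 10 ng/ml doxycycline for eGFP-delta133p53alpha, plated dox-free and exposed 24 h at 37C to titrated compounds. Fixed, Hoechst-stained; gated GFP peak intensity by laser scanning cytometry, normalized to DMSO (0%) and 57.5 uM 5-azacytidine (100%).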

[2] = BET inhibitor-based combinations targeting novel dependencies in MECOM-rearranged (r) AML: SET-2 cell line (AID 2202231); conditions: SET-2 AML cells viability, CellTiter-Glo luminescence, 48 h; viability: hits give low values, concentration not given here; further: nearly all actives have a fitted effect of over 35% in size;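 on viability: plate controls were DMSO treated cells for no effect and wells without cells for full effect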
Method in brief: (§1)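 Luminescent ATP readout (CellTiter-Glo) after 48 hr drug exposure gives viability. Curves span 11 concentrations and are normalized to DMSO and empty wells. Activity is reported as area under the curve and its Z-transform within each cell line.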

[3] = BET inhibitor-based combinations targeting novel dependencies in MECOM-rearranged (r) AML: OCI-AML3 cell line (AID 2202232); conditions: Potency: OCI-AML3 viability; further: nearly all actives have a fitted effect of over 35% in size
Method in brief: as §1

[4] = BET inhibitor-based combinations targeting novel dependencies in MECOM-rearranged (r) AML: MV-4-11 cell line (AID 2202233); further: nearly all actives have a fitted effect of over 45% in size
Method in brief: (§2)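 Luminescent ATP readout (CellTiter-Glo, 15 min at room temperature) after 48 hr drug exposure gave viability. Dose-response curves, normalized to DMSO and empty-well controls, were summarized as area under the curve and its mean-centred Z-score.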

[5] = BET inhibitor-based combinations targeting novel dependencies in MECOM-rearranged (r) AML: HNT-34 cell line (AID 2202234); further: nearly all actives have a fitted effect of over 35% in size
Method in brief: as §2

[6] = BET inhibitor-based combinations targeting novel dependencies in MECOM-rearranged (r) AML: AML-194 cell line (AID 2202237; further: nearly all actives have a fitted effect of over 40% in size)
Method in brief: as §1

[7] = BET inhibitor-based combinations targeting novel dependencies in MECOM-rearranged (r) AML: UCSD-AML1 cell line (AID 2202235); further: nearly all actives have a fitted effect of over 40% in size
Method in brief: as §2

[8] = BET inhibitor-based combinations targeting novel dependencies in MECOM-rearranged (r) AML: AML-191 cell line (AID 2202236; further: nearly all actives have a fitted effect of over 35% in size)
Method in brief: as §1
Potency means the concentration at half of the fitted maximal effect.

Sequence of Cellular tumor antigen p53 (Homo sapiens) (P04637 whole entry, looked up): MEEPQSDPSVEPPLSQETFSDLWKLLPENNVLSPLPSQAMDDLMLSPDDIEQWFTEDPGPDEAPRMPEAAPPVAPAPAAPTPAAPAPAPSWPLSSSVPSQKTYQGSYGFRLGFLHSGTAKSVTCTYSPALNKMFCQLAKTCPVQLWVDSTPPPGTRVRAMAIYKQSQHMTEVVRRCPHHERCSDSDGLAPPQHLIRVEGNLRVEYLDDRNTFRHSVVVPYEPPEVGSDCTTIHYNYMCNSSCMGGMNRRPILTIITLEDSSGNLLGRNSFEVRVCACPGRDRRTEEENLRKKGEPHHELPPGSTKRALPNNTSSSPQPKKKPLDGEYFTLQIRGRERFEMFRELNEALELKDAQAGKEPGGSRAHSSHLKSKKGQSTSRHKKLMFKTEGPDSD

Compound | activation [1] | viability [2] | Potency [3] | Potency [4] | Potency [5] | Potency [6] | Potency [1] | Potency [2] | Potency [7] | Potency [8]
CCOC(=O)[C@H](CCc1ccccc1)N[C@@H](C)C(=O)N1[C@H](C(=O)O)C[C@@H]2CCC[C@@H]21 | 5.08% | 108% | inactive | inactive | inactive | inactive |  |  |  | 
CN1CC[C@@H](c2c(O)cc(O)c3c(=O)cc(-c4ccccc4Cl)oc23)[C@@H](O)C1 |  |  | 263 nM (active) | 468 nM (active) |  | 417 nM (active) | 217 nM (active) | 525 nM (active) | 417 nM (active) | 372 nM (active)
CS(=O)(=O)OCCCCOS(C)(=O)=O | -9.57% | 114% | inactive | inactive |  |  |  |  | inactive | inactive
CC[C@H](NC(C)C)[C@H](O)c1ccc(O)c2[nH]c(=O)ccc12 | -13% and -16.9% | 117% | inactive | inactive | inactive | inactive |  |  |  | inactive
O=C(O)C(O)Cc1ccc(O)c(O)c1 (stereo unspecified) | -12.6% | 99.8% | inactive | inactive | inactive | inactive |  |  |  | inactive
Cc1ccc(C(=O)Nc2cccc(C(F)(F)F)c2)cc1Nc1nc(-c2cccnc2)nc2c1cnn2C | 9.99% |  | 8330 nM (active) | 16600 nM (active) | 9340 nM (active) | 10500 nM (active) |  | 20900 nM (active) |  | 8330 nM (active)
C[C@@H]1C[C@H]2[C@@H]3CCC4=CC(=O)C=C[C@]4(C)[C@@]3(F)[C@@H](O)C[C@]2(C)[C@@]1(O)C(=O)CO | -11.9% | 112% | inactive | inactive |  |  |  |  | inactive | 
CC1(C)CCC2=C(O1)c1ccccc1C(=O)C2=O | -0.948% |  | 18600 nM (active) | 18600 nM (active) | 16600 nM (active) | 26300 nM (active) |  | 18600 nM (active) |  | 7420 nM (active)
CN(C)c1ccc(C(=C2C=CC(=[N+](C)C)C=C2)c2ccc(N(C)C)cc2)cc1 | -20.9% |  | 1320 nM (active) | 662 nM (active) | 934 nM (active) | 934 nM (active) |  | 1050 nM (active) |  | 1180 nM (active)
O=C(O)[C@@H](c1ccc(OCc2ccc3ccccc3n2)cc1)C1CCCC1 | -11.6% | 99.7% | inactive | 13200 nM (active) |  | inactive |  |  | inactive | inactive
Cc1ccc(O)c(C(CCN(C(C)C)C(C)C)c2ccccc2)c1 (stereo unspecified) | 47.6% | 117% | inactive | inactive | inactive | inactive |  |  |  | 
Cc1nc(-c2ccc(OCC(C)C)c(C#N)c2)sc1C(=O)O | 4.32% and -8.37% | 109% | inactive | inactive |  | inactive |  |  | inactive | inactive
CC(=O)[C@H]1CC[C@H]2[C@@H]3CC=C4C[C@@H](O)CC[C@]4(C)[C@H]3CC[C@]12C | -3.95% and -16.2% | 112% | inactive | inactive |  | inactive |  |  | inactive | inactive
COc1ccc(-n2c(C)c([N+](=O)[O-])c3ccc(O)cc32)cc1 | -5.31% | 107% | inactive | 5250 nM (active) |  |  |  |  | inactive | 6610 nM (active)
CN[C@@H]1CN(c2ccc3c(=O)c(C(=O)O)cn(-c4nccs4)c3n2)C[C@@H]1OC | 8.83% |  | 1150 nM (active) | 323 nM (active) | 1150 nM (active) | 1290 nM (active) |  | 3230 nM (active) |  | 1820 nM (active)
NC(=O)C1CCCc2c1[nH]c1ccc(Cl)cc21 (stereo unspecified) | 10.6% | 104% | inactive | inactive |  | inactive |  |  | inactive | inactive
CCN(CC)CCCCNc1ncc2cc(-c3cc(OC)cc(OC)c3)c(NC(=O)NC(C)(C)C)nc2n1 | 27.9% |  | 16600 nM (active) | 11800 nM (active) | 8330 nM (active) | 16600 nM (active) |  | 20900 nM (active) |  | 18600 nM (active)
CCOC(=O)C1=C[C@@H](OC(CC)CC)[C@H](NC(C)=O)[C@@H](N)C1 | -8.89% | 112% | inactive | inactive | inactive | inactive |  |  |  | inactive
C[C@](Cc1c[nH]c2ccccc12)(NC(=O)OC1C2CC3CC(C2)CC1C3)C(=O)NC[C@H](NC(=O)CCC(=O)O)c1ccccc1 (stereo partly specified) | 8.58% | 110% | inactive | inactive | inactive | inactive |  |  |  | 
O=C(Nc1cccc(Cl)c1)Nc1ncc(CCNc2ncnc3ccsc23)s1 | -7.26% |  | 166 nM (active) |  | inactive |  |  | 20900 nM (active) | inactive | 
S=c1nc[nH]c2nc[nH]c12 | -18.4% and 17.9% |  | 1860 nM (active) | 417 nM (active) |  | 590 nM (active) |  | 2630 nM (active) | 3720 nM (active) | 
O=C(/C=C/C#Cc1cccc(NS(=O)(=O)c2ccccc2)c1)NO | -10.1% |  | 574 nM (active) | 182 nM (active) |  | 910 nM (active) |  | 407 nM (active) | 645 nM (active) | 723 nM (active)
CN1CCN(c2cc(C(=O)Nc3ccc4c(c3)-c3c(c(C(N)=O)nn3-c3ccc(F)cc3)CC4)c(Cl)cn2)CC1 | 10.2% |  | 16600 nM (active) | 7420 nM (active) |  |  |  | 8330 nM (active) |  | 8330 nM (active)
COc1ccc(-c2ccc3cc(C(=O)O)ccc3c2)cc1C12CC3CC(CC(C3)C1)C2 | -14.2% and 5.04% | 111% | 3.3 nM (active) |  | inactive | inactive |  |  | inactive | inactive
